Targets with a hit are over-represented here; the source holds about 8,800 in all. About 0.5% of all pairs of compound and target were hits. A number with no mark means an inactive call.
Experiments:
Assay in all cases: log2 fold change, soluble protein after heating vs DMSO (PISA); higher = thermal stabilisation; K562 lysate, 10 uM; active = over 0.2 and 3.5 SD of the protein, either way, in both replicates (recomputed)
erlotinib = compound: C#Cc1cccc(Nc2ncnc3cc(OCCOC)c(OCCOC)cc23)c1 [erlotinib]
Summary of the method: (§1)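 The values are log-two fold changes in thermal stability compared with solvent controls and come from duplicates. They were obtained by TMTpro 16plex LC-MS/MS, with channel sums equalised, on the supernatant after 21,000xg for 90 min. That supernatant came from crude K562 extract at 1 mg/mL protein treated with 10 μM compound for 30 min, heated for 3 min across 48°C-58°C, pooled and brought to 0.5% NP-40 at 4°C.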

[1] = compound: C/C(=N\NC(=O)C1=CC(=CC=C1)S(=O)(=O)N2CCOCC2)/C3=C(C=CC(=C3)Cl)O
Summary of the method: as §1

[2] = compound: C1=CC(=CC=C1C2=NC3=C(N2)C=C(C=C3)C(=O)N)OC4=CC=C(C=C4)Cl
Summary of the method: as §1

[3] = compound: C1=CC2=C(C=CC(=C2)/C=C\3/C(=O)NC(=NCC4=CC=CS4)S3)N=C1
Summary of the method: as §1

[4] = compound: C1=CC2=NC=CN=C2C=C1/C=C/3\C(=O)NC(=O)S3
Summary of the method: as §1

[5] = compound: C1=CC=C(C=C1)C2=NC(=C(N2)C3=CC=NC=C3)C4=CC(=C(C=C4)Cl)O
Summary of the method: as §1

[6] = compound: C1=CC=C2C(=C1)C3=NNC4=CC=CC(=C43)C2=O
Summary of the method: as §1

[7] = compound: C1CCN(C1)C(=O)NC2=CC=CC(=C2)NC3=NC=C(C(=N3)NCCC4=CN=CN4)Br
Summary of the method: as §1

[8] = compound: C1CN(CCC1(CC2=CC=C(C=C2)Cl)N)C3=NC=NC4=C3C=CN4
Summary of the method: as §1

IRAK-1-4 Inhibitor I = compound: C1COCCN1CCN2C3=CC=CC=C3N=C2NC(=O)C4=CC(=CC=C4)[N+](=O)[O-] [IRAK-1-4 Inhibitor I]
Summary of the method: as §1

ibrutinib = compound: C=CC(=O)N1CCC[C@@H](n2nc(-c3ccc(Oc4ccccc4)cc3)c3c(N)ncnc32)C1 [ibrutinib]
Summary of the method: as §1

[9] = compound: CC(=O)c1cnc2ccc(-c3cc(Cl)c(O)c(Cl)c3)nc2c1N[C@H]1CC[C@H](CN(C)C)CC1
Summary of the method: as §1

ralimetinib = compound: CC(C)(C)Cn1c(N)nc2ccc(-c3[nH]c(C(C)(C)C)nc3-c3ccc(F)cc3)nc21 [ralimetinib]
Summary of the method: as §1

[10] = compound: CC(C)(O)CC(=O)NCCn1ccc2ncnc(Nc3ccc(Oc4cccc(C(F)(F)F)c4)c(Cl)c3)c21
Summary of the method: as §1

[11] = compound: CC(C)C1=C2N=C(C=C(N2N=C1)NCC3=CC=CC=C3)NCCCCCCN
Summary of the method: as §1

[12] = compound: CC1=C(C(CC(=O)N1)C2=CC=C(C=C2)C(F)(F)F)C(=O)NC3=C(C=C4C(=C3)C=NN4)F
Summary of the method: as §1

[13] = compound: CC1=C(C2=C(C=C1)C(=O)C3=CC=CC=C3N2CCCN)C
Summary of the method: as §1

[14] = compound: CC1=C(C=C(C=C1)NC(=O)C2=CC(=CC=C2)C(C)(C)C#N)NC3=CC4=C(C=C3)N=CN(C4=O)C
Summary of the method: as §1

[15] = compound: CC1=C(C=C(C=C1)NC(=O)C2=CC(=CC=C2)N(C)C)NC(=O)C3=CC=C(C=C3)O
Summary of the method: as §1

[16] = compound: CC1=CC=C(C=C1)SC2=C3C=C(SC3=CN=C2)C(=O)N
Summary of the method: as §1

Sequence of UniProt Q9H4L5 (Q9H4L5 whole entry, looked up): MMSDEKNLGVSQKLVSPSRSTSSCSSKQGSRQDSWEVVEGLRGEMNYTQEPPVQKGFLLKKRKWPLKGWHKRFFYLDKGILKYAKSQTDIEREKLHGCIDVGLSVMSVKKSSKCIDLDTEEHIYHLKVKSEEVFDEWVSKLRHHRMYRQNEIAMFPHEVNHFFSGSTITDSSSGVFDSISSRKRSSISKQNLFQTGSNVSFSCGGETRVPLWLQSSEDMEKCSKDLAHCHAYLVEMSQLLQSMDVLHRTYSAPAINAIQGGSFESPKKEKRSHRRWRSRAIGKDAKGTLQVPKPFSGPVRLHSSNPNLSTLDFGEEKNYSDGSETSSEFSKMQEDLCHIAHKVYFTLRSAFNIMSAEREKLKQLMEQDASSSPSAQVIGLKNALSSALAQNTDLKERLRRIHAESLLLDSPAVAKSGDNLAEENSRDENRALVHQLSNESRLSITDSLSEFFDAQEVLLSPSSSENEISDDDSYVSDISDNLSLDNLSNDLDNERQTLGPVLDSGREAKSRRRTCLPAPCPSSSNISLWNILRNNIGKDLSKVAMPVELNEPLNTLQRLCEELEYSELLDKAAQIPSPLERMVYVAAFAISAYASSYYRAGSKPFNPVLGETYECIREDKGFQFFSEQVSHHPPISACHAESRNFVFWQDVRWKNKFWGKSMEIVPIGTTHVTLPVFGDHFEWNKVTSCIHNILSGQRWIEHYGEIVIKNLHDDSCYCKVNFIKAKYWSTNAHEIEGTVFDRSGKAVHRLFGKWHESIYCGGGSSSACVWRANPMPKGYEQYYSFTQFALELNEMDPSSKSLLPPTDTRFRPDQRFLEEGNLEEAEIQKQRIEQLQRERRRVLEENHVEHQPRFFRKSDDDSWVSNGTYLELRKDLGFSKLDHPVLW
Sequence of UniProt Q8NCF5 (Q8NCF5 whole entry, looked up): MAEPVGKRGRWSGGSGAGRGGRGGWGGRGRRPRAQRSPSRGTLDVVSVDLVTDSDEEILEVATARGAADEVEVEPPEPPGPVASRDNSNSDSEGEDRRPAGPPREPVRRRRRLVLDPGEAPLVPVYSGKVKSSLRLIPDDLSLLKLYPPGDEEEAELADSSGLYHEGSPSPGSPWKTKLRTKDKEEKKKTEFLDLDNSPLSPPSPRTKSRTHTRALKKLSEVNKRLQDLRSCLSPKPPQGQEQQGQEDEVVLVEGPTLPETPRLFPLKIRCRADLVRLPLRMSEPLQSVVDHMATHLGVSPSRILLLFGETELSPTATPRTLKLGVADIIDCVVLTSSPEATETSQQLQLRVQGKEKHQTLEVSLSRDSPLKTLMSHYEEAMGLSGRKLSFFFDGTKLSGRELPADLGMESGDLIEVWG
Sequence of UniProt P28331 (P28331 whole entry, looked up): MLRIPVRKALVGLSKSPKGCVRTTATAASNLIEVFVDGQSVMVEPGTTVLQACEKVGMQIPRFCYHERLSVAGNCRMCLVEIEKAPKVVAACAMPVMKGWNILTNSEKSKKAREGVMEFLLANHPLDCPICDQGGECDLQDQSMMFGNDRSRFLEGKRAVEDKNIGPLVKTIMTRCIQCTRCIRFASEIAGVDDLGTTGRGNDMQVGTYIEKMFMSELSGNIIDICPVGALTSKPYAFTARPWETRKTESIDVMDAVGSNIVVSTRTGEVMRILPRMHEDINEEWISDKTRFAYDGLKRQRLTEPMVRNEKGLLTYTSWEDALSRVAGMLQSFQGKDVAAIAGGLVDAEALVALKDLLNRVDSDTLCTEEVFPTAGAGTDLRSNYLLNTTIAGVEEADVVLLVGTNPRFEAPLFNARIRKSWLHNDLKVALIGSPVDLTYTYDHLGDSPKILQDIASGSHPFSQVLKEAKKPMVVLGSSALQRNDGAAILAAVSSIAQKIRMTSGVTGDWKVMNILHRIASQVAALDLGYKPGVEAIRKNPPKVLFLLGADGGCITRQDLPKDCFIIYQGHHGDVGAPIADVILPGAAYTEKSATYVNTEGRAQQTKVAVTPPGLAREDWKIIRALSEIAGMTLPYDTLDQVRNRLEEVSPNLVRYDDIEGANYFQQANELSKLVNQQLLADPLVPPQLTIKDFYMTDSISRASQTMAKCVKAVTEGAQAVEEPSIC
Sequence of UniProt P22059 (P22059 whole entry, looked up): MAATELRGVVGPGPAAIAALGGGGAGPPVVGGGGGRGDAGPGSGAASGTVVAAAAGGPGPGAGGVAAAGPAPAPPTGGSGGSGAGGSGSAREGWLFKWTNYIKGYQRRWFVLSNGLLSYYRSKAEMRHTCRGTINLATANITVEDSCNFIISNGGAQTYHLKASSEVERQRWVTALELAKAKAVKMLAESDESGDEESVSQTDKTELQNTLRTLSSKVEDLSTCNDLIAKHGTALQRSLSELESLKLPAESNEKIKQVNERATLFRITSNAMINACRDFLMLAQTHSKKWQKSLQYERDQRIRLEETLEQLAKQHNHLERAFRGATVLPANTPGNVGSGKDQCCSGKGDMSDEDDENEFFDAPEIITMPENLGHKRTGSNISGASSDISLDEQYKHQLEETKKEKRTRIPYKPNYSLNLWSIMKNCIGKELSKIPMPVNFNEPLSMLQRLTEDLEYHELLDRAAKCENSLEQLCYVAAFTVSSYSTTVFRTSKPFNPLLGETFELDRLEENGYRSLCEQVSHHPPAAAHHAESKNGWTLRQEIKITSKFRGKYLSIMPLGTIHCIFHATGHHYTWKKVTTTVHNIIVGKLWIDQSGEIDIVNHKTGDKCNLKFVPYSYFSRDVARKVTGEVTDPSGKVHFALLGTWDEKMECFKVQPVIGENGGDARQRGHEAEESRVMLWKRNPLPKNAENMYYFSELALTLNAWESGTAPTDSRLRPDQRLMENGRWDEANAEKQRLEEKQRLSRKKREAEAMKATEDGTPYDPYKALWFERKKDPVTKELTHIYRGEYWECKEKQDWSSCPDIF
Sequence of UniProt Q9BZF3 (Q9BZF3 whole entry, looked up): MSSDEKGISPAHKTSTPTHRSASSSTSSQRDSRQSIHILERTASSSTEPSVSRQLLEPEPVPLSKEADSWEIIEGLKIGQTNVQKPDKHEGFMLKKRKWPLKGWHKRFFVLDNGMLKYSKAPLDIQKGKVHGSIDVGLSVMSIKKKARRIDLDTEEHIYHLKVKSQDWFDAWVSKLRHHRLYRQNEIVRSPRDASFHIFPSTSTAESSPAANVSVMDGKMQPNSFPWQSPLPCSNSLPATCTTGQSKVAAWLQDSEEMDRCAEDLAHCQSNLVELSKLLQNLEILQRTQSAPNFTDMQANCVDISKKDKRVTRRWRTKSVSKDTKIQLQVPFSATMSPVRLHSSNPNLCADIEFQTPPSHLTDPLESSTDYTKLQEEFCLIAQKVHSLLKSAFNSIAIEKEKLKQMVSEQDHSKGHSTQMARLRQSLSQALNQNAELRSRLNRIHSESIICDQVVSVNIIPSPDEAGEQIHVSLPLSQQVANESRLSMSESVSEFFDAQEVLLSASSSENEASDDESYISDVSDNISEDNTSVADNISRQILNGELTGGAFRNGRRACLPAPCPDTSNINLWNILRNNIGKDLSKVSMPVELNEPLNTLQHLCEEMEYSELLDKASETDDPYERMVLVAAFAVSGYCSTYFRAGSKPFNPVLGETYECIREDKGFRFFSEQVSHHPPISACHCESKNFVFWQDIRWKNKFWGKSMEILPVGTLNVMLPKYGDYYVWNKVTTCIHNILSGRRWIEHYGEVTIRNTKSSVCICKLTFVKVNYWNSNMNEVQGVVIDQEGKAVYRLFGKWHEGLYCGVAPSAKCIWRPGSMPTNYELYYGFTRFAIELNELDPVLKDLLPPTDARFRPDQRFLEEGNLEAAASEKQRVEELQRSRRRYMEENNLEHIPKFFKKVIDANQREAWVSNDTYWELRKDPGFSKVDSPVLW
Sequence of UniProt O00159 (O00159 whole entry, looked up): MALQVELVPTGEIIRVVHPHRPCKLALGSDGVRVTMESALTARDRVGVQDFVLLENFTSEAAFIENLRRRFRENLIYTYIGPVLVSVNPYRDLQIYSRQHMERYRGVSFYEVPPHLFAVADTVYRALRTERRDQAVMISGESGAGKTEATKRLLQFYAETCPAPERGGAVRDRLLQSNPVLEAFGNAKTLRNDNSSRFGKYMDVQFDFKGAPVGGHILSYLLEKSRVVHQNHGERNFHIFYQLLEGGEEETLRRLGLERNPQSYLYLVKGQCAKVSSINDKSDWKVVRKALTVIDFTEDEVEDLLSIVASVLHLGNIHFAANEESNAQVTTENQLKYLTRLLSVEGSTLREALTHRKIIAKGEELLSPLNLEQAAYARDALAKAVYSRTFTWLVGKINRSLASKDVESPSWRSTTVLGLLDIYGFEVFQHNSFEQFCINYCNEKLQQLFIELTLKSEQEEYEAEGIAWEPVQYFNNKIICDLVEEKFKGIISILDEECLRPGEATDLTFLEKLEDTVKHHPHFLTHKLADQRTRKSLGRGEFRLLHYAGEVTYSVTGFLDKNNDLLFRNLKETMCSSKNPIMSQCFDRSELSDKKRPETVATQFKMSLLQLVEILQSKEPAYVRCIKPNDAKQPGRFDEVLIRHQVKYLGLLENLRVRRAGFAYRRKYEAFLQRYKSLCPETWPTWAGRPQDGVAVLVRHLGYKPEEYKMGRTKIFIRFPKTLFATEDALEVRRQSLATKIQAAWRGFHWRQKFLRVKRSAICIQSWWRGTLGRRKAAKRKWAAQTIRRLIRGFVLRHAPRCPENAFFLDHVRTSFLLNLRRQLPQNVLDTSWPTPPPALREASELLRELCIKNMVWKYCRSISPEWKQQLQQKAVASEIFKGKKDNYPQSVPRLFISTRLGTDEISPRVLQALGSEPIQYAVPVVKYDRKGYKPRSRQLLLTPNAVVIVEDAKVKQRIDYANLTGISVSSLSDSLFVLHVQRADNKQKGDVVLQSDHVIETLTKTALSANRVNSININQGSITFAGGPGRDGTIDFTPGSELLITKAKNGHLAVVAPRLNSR

| Target | log2 fold change (erlotinib) | log2 fold change [1] | log2 fold change [2] | log2 fold change [3] | log2 fold change [4] | log2 fold change [5] | log2 fold change [6] | log2 fold change [7] | log2 fold change [8] | log2 fold change (IRAK-1-4 Inhibitor I) | log2 fold change (ibrutinib) | log2 fold change [9] | log2 fold change (ralimetinib) | log2 fold change [10] | log2 fold change [11] | log2 fold change [12] | log2 fold change [13] | log2 fold change [14] | log2 fold change [15] | log2 fold change [16] |
| --- | --- | --- | --- | --- | --- | --- | --- | --- | --- | --- | --- | --- | --- | --- | --- | --- | --- | --- | --- | --- |
| NUSAP1 (UniProt Q9BXS6) | -0.011 | -0.466 | 0.025 | -0.008 | -0.033 | 0.008 | 0.035 | 0.012 | 0.001 | -0.005 | -0.003 | -0.022 | 0.023 | -0.014 | -0.006 | -0.02 | -0.017 | -0.004 | 0.016 | -0.023 |
| ORC2 (UniProt Q13416) | -0.004 | -0.006 | -0.006 | 0.009 | 0.015 | 0.006 | -0.022 | 0 | -0.024 | -0.034 | 0.012 | -0.011 | 0.044 | 0.032 | -0.014 | 0.016 | -0.089 | -0.005 | -0.014 | 0.021 |
| OGT (UniProt O15294) | 0.021 | 0.053 | 0.01 | -0.008 | 0.008 | 0.024 | -0.021 | -0.006 | 0.02 | -0.017 | -0.035 | -0.024 | 0.021 | 0.023 | -0.007 | -0.009 | -0.026 | -0.014 | 0.032 | -0.005 |
| NOC2L (UniProt Q9Y3T9) | -0.036 | -0.013 | -0.018 | -0.029 | 0.027 | 0.031 | 0.077 | -0.009 | -0.004 | -0.046 | -0.047 | 0.015 | 0.047 | -0.005 | 0.026 | 0.014 | -0.074 | -0.02 | 0.021 | 0.014 |
| PARP14 (UniProt Q460N5) | 0.06 | -0.037 | 0.012 | -0.032 | 0.081 | 0.005 | -0.166 | -0.025 | 0.062 | -0.095 | 0.029 | -0.051 | -0.03 | 0.015 | 0.074 | 0.049 | 0.011 | -0.007 | 0.002 | -0.135 |
| NFATC2IP (UniProt Q8NCF5) | 0.001 | 0.026 | -0.036 | 0.006 | 0.016 | 0.031 | -0.071 | 0.013 | -0.016 | -0.009 | 0.015 | -0.037 | 0 | -0.052 | 0.01 | -0.021 | -0.019 | -0.047 | 0.013 | 0.011 |
| OSBPL6 isoform 5 (UniProt Q9BZF3) | 0.182 | 0.398 (active) | 0.09 | -0.006 | -0.012 | 0.257 | 0.107 | -0.029 | -0.015 | -0.08 | 0.118 | -0.031 | 0.23 | -0.042 | 0.098 | -0.032 | 0.016 | 0.015 | -0.013 | 0.01 |
| NAA35 (UniProt Q5VZE5) | 0.017 | 0.054 | -0.023 | 0.115 | 0.021 | 0.01 | -0.002 | -0.026 | -0.025 | 0.013 | -0.005 | -0.017 | 0.006 | 0.042 | -0.01 | -0.008 | -0.004 | -0.006 | 0.017 | -0.02 |
| NCKAP1L (UniProt P55160) | 0.005 | -0.06 | -0.006 | 0.196 | 0.055 | -0.032 | -0.156 | 0.06 | 0.084 | 0.06 | -0.18 | 0.021 | 0.025 | -0.04 | -0.111 | -0.051 | -0.089 | -0.012 | 0.04 | 0.025 |
| NUP98 (UniProt P52948) | -0.018 | 0.017 | 0.023 | -0.026 | 0.005 | -0.079 | -0.004 | 0.015 | 0.021 | 0.002 | -0.01 | 0.047 | 0.047 | 0.022 | -0.037 | 0.034 | 0.029 | -0.022 | 0.008 | -0.017 |
| OSBP (UniProt P22059) | -0.023 | -0.056 | 0.037 | -0.006 | 0.017 | -0.031 | -0.031 | -0.016 | 0.016 | -0.112 | -0.007 | 0.003 | -0.019 | -0.007 | -0.19 | 0.018 | 0.04 | -0.103 | 0.011 | -0.003 |
| MYO1C (UniProt O00159) | -0.002 | -0.005 | 0.003 | 0.017 | 0.006 | 0.047 | -0.003 | -0.021 | -0.032 | -0.055 | 0.037 | 0.031 | 0.075 | -0.032 | -0.009 | -0.03 | 0.017 | -0.292 (active) | 0.021 | 0.06 |
| PAK1 (UniProt Q13153) | 0.043 | 0.018 | 0.01 | -0.017 | 0.01 | -0.014 | 0.018 | 0.028 | 0.041 | -0.007 | 0.067 | -0.011 | 0.001 | 0.004 | -0.108 | -0.003 | -0.018 | 0.041 | 0.008 | 0.009 |
| OSBPL3 isoform 2 (UniProt Q9H4L5) | 0.292 | 0.206 | 0.038 | 0.079 | -0.04 | 0.189 | 0.135 | -0.001 | -0.018 | -0.183 | 0.031 | -0.007 | 0.019 | 0.004 | -0.033 | 0.018 | 0.02 | 0.015 | 0.057 | -0.016 |
| NDUFS1 isoform 2 (UniProt P28331) | -0.006 | 0.033 | -0.045 | 0.025 | 0.027 | -0.033 | -0.027 | -0.052 | 0.006 | 0.006 | -0.022 | -0.009 | 0.014 | -0.049 | -0.041 | 0.01 | 0.007 | -0.045 | 0.005 | 0.005 |
| NUCB2 (UniProt P80303) | -0.003 | 0.018 | 0.014 | -0.018 | 0.011 | -0.015 | -0.017 | 0.003 | 0.003 | 0.007 | 0.025 | 0.002 | -0.023 | 0.01 | 0.009 | 0.04 | -0.006 | 0 | -0.015 | -0.014 |
